A short description of assay [1]: Viability counterscreen for antagonist of constitutive androstane receptor (CAR) against the NCATS DSHEA and TCM libraries (AID 1794837).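 Note: compound exposure lasted 24 h before viability reading; 0% is about no effect.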 In outline:
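Fluorescence from CellTiter-Fluor reports live-cell protease activity in HepG2-CYP2B6-hCAR cells treated for 24 h with substances alongside 48 uM CITCO.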
On the technique in general: The purpose of a counterscreen is to sort out artefacts and off-target activity.

The nature of assay [2]: Viability counterscreen for agonist of constitutive androstane receptor (CAR) against the NCATS DSHEA and TCM libraries (AID 1794838).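 Note: HepG2 cells with CYP2B6 reporter and hCAR plus 0.75 µM PK11195 antagonist; 0% is about no effect.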 In outline:
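In agonist mode, PK11195 is added at 0.75 uM final to HepG2-CYP2B6-hCAR cells dosed with test substances. Cultures incubate 24 h at 37C before a protease-based fluorogenic viability readout.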

Assay [3] in a line: HepG2 viability counterscreen (readout 2: ATP content) against the NCATS DSHEA and TCM libraries (AID 1794840).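 Note: HepG2 cells exposed to substances for about 24 h; 0% is about no effect.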 In outline: (§1)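 Cytotoxicity was assessed in HepG2 cells plated at 1,000 cells/well and exposed for about 24 hours to a concentration series. Protease activity and ATP content were measured sequentially in each well.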
Assay [4] deals with Cytochrome P450 3A4 (Homo sapiens) (UniProt P08684). The assay is described as follows: qHTS for inhibitors of CYP3A4 against the NCATS DSHEA and TCM libraries (AID 1919971).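 Note: % is set by controls: 0 for no effect and ±100 for the full control effect; inhibition lowers luminescence from luciferin made by CYP3A4.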 In outline:
(§2)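 Luminescent P450-Glo format: compounds preincubated 15 min with enzyme and luciferin substrate, reaction run 30-45 min after NADPH regeneration solution. Intraplate controls: ketoconazole for CYP3A4 and CYP2C19, sulfaphenazole for CYP2C9.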

For assay [5], the target named is Cytochrome P450 2D6 (Homo sapiens) (UniProt P10635). The assay is described as follows: qHTS for inhibitors of CYP2D6 against the NCATS DSHEA and TCM libraries (AID 1919972). Note: % is set by controls: 0 for no effect and ±100 for the full control effect. In outline: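 Luminescent P450-Glo read-out of CYP2D6 turnover of a luciferin substrate after NADPH-driven reaction of 30-45 min at room temperature. Compounds were first preincubated 15 min with enzyme at titrated concentrations; quinidine was the intraplate control.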

The target of assay [6] is Cytochrome P450 2C9 (Homo sapiens) (UniProt P11712). The assay is described as follows: qHTS for inhibitors of CYP2C9 against the NCATS DSHEA and TCM libraries (AID 1919973).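 Note: luminogenic pro-luciferin CYP2C9 substrate turned into luciferin with NADPH regeneration; series mostly up to about 34 µM; % is set by controls: 0 for no effect and ±100 for the full control effect.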 In outline:
as §2

The target of assay [7] is Cytochrome P450 2C19 (Homo sapiens) (UniProt P33261). The assay is described as follows: qHTS for inhibitors of CYP2C19 against the NCATS DSHEA and TCM libraries (AID 1919974).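 Note: luminescence from luciferin released by CYP2C19 oxidation of a pro-luciferin substrate.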 Note: potency is the fitted concentration of half-maximal effect. In a few lines:
as §2
On the technique in general: Quantitative high-throughput screening tests each substance at several concentrations.

The nature of assay [8]: KB-3-1 P-gp reporter qHTS against the NCATS DSHEA and TCM libraries (AID 1919975). Note: 0% is about no effect. In a few lines: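 72 h exposure of KB-3-1 cells (DMEM, 10% FBS) to DSHEA/TCM samples, concentration-response; cell viability measured as CellTiter-Glo luminescence after 30 min at room temperature.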
The target in assay [9] is Cytochrome P450 1A2 (Homo sapiens) (UniProt P05177). The assay is described as follows: qHTS for inhibitors of CYPIA2 against the NCATS DSHEA and TCM libraries (AID 1919976). Note: potency is the fitted concentration of half-maximal effect. In a few lines: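 Human CYP1A2 with pro-luciferin substrate (typically 100 mM KPO4), 15 min preincubation with compound, then 1x NADPH regeneration for 30-45 min at room temperature in the dark. Luciferin quantified by luciferase luminescence; furafylline intraplate control.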

Assay [10] in a line: qHTS Counterscreen for compound interference against the NCATS DSHEA and TCM libraries (AID 1919978). Note: % of control where 0% means no effect. The settings on record: firefly luciferase detection reagent interference, luminescence. In a few lines:
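Read-out is luminescence after 30 min at RT with luciferin detection reagent. Before that, compounds (19.5 nM to 39.8 uM final) sat 15 min at RT with 1 uM D-luciferin or 100 mM potassium phosphate buffer. PTC124 served as intraplate control.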

The nature of assay [11]: Dual reporter qHTS for agonist of Pregnane X Receptor (hPXR) against the NCATS DSHEA and TCM libraries: Fluorescence readout (AID 1920058). Note: 0% is about no effect. In a few lines: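 hPXR-Luc HepG2 cells, 2000/well in charcoal-stripped serum, attached 5 h, dosed for ~24 h at 37 °C. Fluorescence read is CellTiter-Fluor viability (Ex/Em 405/540 nm); rifampicin positive, tetraoctyl ammonium bromide (92 µM) cytotoxicity controls.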

Assay [12] has as its target Nuclear receptor subfamily 1 group I member 2 (Homo sapiens) (UniProt O75469). The assay is described as follows: Dual reporter qHTS for agonist of Pregnane X Receptor (hPXR) against the NCATS DSHEA and TCM libraries: Luminescence readout (AID 1920059). Note: 0% is about no effect. In a few lines: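 Luminescent PXR reporter read (ONE-Glo) after a CellTiter-Fluor viability read, following 24 h, 37C treatment of HepG2 cells stably carrying hPXR-Luc.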

Assay [13] shares this target. The assay is described as follows: Dual reporter qHTS for antagonist of Pregnane X Receptor (hPXR) against the NCATS DSHEA and TCM libraries: Luminescence Readout (AID 1920060).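 Note: HepG2 cells carrying hPXR luciferase reporter stimulated with rifampicin at 2 µM; 0% is about no effect.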 In outline:
(§3)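 hPXR-Luc HepG2 cells exposed 24 h at 37 C to compounds with 2 uM rifampicin in antagonist mode; luciferase luminescence measured by ONE-Glo, with CellTiter-Fluor viability read beforehand.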

Assay [14] in a line: Dual reporter qHTS for antagonist of Pregnane X Receptor (hPXR) against the NCATS DSHEA and TCM libraries: Fluorescence Readout (AID 1920061). Note: 0% is about no effect. In outline:
as §3

Assay [15] in a line: Stat Signaling Pathway (AID 446; active = well fitted curve in either direction with a large enough effect, not every such curve was filed as active;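 note: ME-180 cervical cancer cells given 40 pM IL-6 alongside compound; SIE-controlled beta-lactamase reporter measured as 460/530 nm FRET emission ratio; % is set by controls: 0 for no effect and ±100 for the full control effect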). In a few lines: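 ME-180 cells carrying a SIE-driven beta-lactamase reporter are stimulated with 40 pM IL-6 for 5 h at 37C in the presence of compound. The 460/530 nm FRET substrate ratio is read after 2.5 h at RT. Data are normalised to 300 pM IL-6 and to 125 nM JAK inhibitor controls.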
Assay [16] deals with Glucocorticoid receptor (Homo sapiens) (UniProt P04150). The assay is described as follows: GR-GFP Redistribution (AID 450;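 active = compounds whose dose series gives a full or clear partial fitted curve of increased nuclear translocation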; note: potency is the fitted concentration of half-maximal effect). The settings on record: U2OS GR-GFP nuclear translocation, laser cytometry, 2 h.
For assay [17] the target is unchanged. The assay is described as follows: GR-EFC Redistribution (AID 451; calls by dose curve; note: potency is the fitted concentration of half-maximal effect). Conditions: CHO-K1 GR-EFC translocation, beta-gal luminescence, 2 h. In a few lines:
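Translocation of GR-ED fusion to nuclear EA restores b-gal, read by luminescence after 1 h room-temperature detection. Engineered CHO-K1 biosensor cells, 1,000/well, exposed 2 h at 37 C to titrations up to 46 uM final.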

The target of assay [18] is Mitogen-activated protein kinase 10 (Mus musculus) (UniProt Q61831). The assay is described as follows: JNK3 AlphaScreen Assay (AID 530; active = well fitted curve in either direction with a large enough effect, not every such curve was filed as active;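 note: kinase came from lysate of stimulated human HepG2 cells; signal reports phosphorylation of biotinylated GST-cJun 1-79 at Ser73 with 10 µM ATP; series mostly up to about 57 µM; % is set by controls: 0 for no effect and ±100 for the full control effect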). In outline: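 Compound titrations were preincubated 15 minutes at room temperature with substrate, antibody and pre-activated JNK3-containing HepG2 lysate. Reactions were started with 10 uM ATP and stopped with EDTA-containing bead buffer for AlphaScreen detection.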
(In general: Bead proximity is the source of the signal in Alpha formats.)

Assay [19] concerns the target Ubiquitin carboxyl-terminal hydrolase 1 (Homo sapiens) (UniProt O94782). The assay is described as follows: Inhibitors of USP1/UAF1: Pilot qHTS (AID 504865).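 Note: rhodamine fluorescence freed from ubiquitin-rhodamine substrate followed over time; top concentration of the series differs between compounds; % is set by controls: 0 for no effect and ±100 for the full control effect; nearly all actives have a fitted effect of over 35% in size.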 In outline: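 Kinetic fluorescence assay: 1nM USP1/UAF1, 15 min compound preincubation, then 150nM Ub-Rho; 480/540 nm.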
A short description of assay [20]: HepG2 viability counterscreen (readout 1: protease activity) against the NCATS DSHEA and TCM libraries (AID 1794841).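 Note: cells exposed to compounds for about 24 h before the protease read; 0% is about no effect.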 In outline: as §1

A number with no mark means an inactive call. Inconclusive results are not listed. Calls of active or inactive are those of the source. Unless noted, calls come from the whole dose curve; as a rule, active = well fitted curve in the direction sought with a large enough effect; inconclusive = small, poorly fitted or top-dose-only effect, or another doubt; inactive = no such curve, though single readings can be large; an effect the other way counts as inactive or inconclusive.

Sequence of Nuclear receptor subfamily 1 group I member 2 (Homo sapiens) (O75469 whole entry, looked up): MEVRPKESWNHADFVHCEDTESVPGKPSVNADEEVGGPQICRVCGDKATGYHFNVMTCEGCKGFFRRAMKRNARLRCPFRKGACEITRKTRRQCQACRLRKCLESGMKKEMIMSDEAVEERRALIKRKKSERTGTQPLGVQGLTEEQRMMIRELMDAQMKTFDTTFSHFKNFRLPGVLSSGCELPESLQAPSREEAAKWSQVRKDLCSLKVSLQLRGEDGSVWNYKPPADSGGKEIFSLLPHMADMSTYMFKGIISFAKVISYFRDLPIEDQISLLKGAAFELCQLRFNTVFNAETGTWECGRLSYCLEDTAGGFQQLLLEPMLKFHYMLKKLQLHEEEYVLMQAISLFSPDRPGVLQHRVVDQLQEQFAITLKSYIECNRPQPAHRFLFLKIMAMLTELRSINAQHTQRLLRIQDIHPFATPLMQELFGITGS
Sequence of Glucocorticoid receptor (Homo sapiens) (P04150 whole entry, looked up): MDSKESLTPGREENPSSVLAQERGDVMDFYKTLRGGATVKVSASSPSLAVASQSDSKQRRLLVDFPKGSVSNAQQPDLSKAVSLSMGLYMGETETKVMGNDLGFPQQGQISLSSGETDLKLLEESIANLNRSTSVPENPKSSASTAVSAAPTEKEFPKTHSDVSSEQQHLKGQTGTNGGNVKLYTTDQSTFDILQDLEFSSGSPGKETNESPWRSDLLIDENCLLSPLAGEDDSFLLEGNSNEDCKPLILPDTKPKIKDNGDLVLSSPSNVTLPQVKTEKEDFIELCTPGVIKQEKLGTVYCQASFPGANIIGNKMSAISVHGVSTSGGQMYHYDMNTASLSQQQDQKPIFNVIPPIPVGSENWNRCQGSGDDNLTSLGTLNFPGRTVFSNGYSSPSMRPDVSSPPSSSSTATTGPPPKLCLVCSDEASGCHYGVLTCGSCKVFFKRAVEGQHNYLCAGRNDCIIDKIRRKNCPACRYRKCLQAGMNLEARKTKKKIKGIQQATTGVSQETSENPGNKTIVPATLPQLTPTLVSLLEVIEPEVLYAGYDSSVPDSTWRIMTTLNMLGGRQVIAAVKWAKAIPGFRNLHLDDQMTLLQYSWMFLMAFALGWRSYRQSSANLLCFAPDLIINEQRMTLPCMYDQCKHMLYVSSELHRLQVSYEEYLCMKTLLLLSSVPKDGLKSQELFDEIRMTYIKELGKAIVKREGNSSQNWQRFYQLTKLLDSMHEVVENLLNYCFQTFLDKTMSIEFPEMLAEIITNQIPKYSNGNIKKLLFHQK
Sequence of Cytochrome P450 2D6 (Homo sapiens) (P10635 whole entry, looked up): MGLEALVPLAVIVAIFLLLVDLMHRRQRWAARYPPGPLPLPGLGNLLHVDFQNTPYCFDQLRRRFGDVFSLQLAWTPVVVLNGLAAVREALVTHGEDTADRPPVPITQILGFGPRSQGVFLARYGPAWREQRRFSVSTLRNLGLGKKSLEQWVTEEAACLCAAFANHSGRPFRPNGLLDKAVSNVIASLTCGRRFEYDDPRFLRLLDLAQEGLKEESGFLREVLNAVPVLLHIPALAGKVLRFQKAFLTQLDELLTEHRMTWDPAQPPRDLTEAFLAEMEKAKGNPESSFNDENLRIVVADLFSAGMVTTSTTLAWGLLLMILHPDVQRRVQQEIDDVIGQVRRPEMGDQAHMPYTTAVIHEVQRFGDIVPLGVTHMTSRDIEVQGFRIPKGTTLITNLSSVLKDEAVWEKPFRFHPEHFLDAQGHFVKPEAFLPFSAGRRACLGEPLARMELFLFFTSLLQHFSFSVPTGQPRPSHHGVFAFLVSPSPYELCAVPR
Sequence of Ubiquitin carboxyl-terminal hydrolase 1 (Homo sapiens) (O94782 whole entry, looked up): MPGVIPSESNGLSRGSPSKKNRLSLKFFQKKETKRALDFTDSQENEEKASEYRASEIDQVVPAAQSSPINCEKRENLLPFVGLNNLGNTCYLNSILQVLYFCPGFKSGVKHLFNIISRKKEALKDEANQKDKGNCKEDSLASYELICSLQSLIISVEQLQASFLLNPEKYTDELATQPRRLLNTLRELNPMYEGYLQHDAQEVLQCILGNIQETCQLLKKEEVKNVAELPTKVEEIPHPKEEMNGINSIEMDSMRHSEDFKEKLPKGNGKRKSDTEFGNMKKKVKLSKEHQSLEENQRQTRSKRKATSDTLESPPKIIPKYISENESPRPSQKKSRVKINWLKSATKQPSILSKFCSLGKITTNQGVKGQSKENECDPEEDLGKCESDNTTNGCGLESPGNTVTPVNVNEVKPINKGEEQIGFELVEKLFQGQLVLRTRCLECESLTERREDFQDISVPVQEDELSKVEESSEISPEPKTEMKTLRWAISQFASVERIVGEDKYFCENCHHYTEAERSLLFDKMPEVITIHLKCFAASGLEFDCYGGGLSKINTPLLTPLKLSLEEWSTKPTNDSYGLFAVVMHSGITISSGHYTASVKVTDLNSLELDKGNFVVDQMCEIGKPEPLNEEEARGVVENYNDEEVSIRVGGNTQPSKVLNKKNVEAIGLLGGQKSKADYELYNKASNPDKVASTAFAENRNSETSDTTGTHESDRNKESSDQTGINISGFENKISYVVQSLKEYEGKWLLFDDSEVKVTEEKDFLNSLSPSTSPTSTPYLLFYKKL
Sequence of Cytochrome P450 3A4 (Homo sapiens) (P08684 whole entry, looked up): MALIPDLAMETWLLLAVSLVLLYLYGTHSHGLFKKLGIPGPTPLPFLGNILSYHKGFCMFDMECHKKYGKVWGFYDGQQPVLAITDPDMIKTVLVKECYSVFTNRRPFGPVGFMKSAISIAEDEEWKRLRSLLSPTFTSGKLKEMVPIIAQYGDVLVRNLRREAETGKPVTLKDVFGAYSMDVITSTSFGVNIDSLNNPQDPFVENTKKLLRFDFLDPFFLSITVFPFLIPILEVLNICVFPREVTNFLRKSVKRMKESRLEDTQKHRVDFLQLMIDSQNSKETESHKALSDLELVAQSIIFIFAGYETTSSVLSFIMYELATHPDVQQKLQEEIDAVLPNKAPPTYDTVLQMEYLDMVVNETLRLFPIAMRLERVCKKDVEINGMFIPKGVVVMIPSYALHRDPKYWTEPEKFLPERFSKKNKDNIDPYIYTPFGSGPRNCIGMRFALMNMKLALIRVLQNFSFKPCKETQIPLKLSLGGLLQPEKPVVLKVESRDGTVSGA
Sequence of Cytochrome P450 2C19 (Homo sapiens) (P33261 whole entry, looked up): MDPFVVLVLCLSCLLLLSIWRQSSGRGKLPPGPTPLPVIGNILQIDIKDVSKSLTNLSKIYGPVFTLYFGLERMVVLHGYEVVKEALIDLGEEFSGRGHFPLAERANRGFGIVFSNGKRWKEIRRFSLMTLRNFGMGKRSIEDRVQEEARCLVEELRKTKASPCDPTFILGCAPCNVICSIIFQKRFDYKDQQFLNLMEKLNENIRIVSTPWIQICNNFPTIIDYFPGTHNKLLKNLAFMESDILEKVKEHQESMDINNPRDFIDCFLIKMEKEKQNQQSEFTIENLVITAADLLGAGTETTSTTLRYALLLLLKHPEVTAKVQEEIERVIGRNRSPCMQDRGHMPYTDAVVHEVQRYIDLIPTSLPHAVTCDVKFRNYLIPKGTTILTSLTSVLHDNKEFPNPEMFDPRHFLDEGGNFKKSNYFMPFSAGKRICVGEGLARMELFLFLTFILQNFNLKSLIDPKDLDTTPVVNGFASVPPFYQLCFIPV
Sequence of Cytochrome P450 1A2 (Homo sapiens) (P05177 whole entry, looked up): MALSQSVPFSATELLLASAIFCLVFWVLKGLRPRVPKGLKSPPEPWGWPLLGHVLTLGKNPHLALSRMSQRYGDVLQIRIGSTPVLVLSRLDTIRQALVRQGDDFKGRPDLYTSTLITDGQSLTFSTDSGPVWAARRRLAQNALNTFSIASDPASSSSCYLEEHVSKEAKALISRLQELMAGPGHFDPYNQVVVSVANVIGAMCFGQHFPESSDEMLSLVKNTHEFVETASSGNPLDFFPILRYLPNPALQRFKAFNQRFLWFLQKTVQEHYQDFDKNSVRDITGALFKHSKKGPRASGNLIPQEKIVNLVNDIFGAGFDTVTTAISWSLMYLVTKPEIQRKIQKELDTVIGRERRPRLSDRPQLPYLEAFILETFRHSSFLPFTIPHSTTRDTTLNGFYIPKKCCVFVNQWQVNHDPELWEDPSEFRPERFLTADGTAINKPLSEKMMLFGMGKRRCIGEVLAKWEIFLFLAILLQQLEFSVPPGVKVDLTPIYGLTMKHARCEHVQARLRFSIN
Sequence of Cytochrome P450 2C9 (Homo sapiens) (P11712 whole entry, looked up): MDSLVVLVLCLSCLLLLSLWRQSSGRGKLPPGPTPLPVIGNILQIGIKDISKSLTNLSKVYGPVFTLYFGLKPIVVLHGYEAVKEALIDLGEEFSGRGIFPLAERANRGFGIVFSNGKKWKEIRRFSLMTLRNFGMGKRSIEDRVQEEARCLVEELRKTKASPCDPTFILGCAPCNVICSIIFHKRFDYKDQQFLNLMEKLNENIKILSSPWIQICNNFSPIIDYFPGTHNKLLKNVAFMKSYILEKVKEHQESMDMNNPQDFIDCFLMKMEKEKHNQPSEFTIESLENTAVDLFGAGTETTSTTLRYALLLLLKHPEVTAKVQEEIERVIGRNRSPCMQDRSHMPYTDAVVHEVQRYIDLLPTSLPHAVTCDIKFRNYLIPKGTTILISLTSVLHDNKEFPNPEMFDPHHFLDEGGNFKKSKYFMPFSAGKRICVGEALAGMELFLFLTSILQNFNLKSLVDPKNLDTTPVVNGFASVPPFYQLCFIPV

With `CC(C)=CCC[C@](C)(O[C@@H]1O[C@H](CO)[C@@H](O)[C@H](O)[C@H]1O)[C@H]1CC[C@]2(C)[C@@H]1[C@H](O)C[C@@H]1[C@@]3(C)CC[C@H](O)C(C)(C)[C@@H]3[C@@H](O[C@@H]3O[C@H](CO)[C@@H](O)[C@H](O)[C@H]3O)C[C@]12C`, the result in assay [1], in [2], in assay [3], in assay [8], in assay [11] and in assay [13] was inactive. For the same compound, the compound was called inactive in assay [14]. In addition, the Potency result in [4], in assay [5], in [6], in [7], in assay [9] and in assay [12] was “inactive” in each case. Moreover, the max response in assay [10] is 2.82%.

On to `CN(C)c1nc(-c2cccc(NS(C)(=O)=O)c2)nc2ccccc12`, for which the compound was called inactive in assay [15]. Besides, the Potency in [16] and in assay [17] was above 46 µM each time. The Potency result in [18] and in assay [19] was “inactive” in each case.

For the compound `Cc1nc2cnc(N3CCOCC3)nc2n(CCc2ccccc2)c1=O`, the result in assay [15] was inactive. The values for the Potency in assay [16] and in assay [17] were above 9.22 µM and above 46 µM, respectively. Moreover, the Potency result in assay [18] and in assay [19] was “inactive” in each case.

Turning to `COc1ccccc1CNc1nc(-c2ccc(C(=O)N(C)C)cc2)nc2ccccc12`, the compound was classed as inactive in assay [15]. Moreover, the Potency in [16] and in assay [17] was above 46 µM throughout. The Potency entry in assay [18] and in [19] was “inactive” throughout.

For the compound `COc1ccccc1CNc1ncnc2ccc(-c3ccc(C(=O)N(C)C)cc3)cc12`, in assay [15], the compound was called inactive. In addition, the Potency in [16] and in assay [17] was above 46 µM in each case. The Potency result in assay [18] and in assay [19] was “inactive” in each case.

Take `CCCCCCCC/C=C\CCCCCCCCCCCC(=O)O`: the call in assay [1], in [2], in [3], in [20], in assay [8] and in [11] was inactive. Moreover, the compound was called inactive in assay [13] and in [14]. Also, the Potency result in assay [5] and in assay [12] was “inactive” each time. Further, the max response in [10] was 1.35%.

For `Cc1ccccc1-c1ccc2ncnc(NCCN3CCOCC3)c2c1`, in assay [15], the call was inactive. The Potency in assay [16] and in [17] was above 46 µM throughout. Further, the Potency result in assay [19] is “inactive”.

As for `CCCCCCCCCCCC(=O)O`, the Potency entry in assay [18], in assay [4], in [5] and in [12] was “inactive” each time. Moreover, the compound was called inactive in assay [3], in assay [20], in [8], in assay [11], in assay [13] and in assay [14]. The max response in assay [10] was 3.72%.

In the case of `CCCCCC/C=C/CCCCCCCCCC(=O)O`, the call in assay [3], in assay [20], in assay [8], in assay [11], in [13] and in [14] was inactive. Further, the Potency entry in assay [4] and in assay [5] was “inactive” in each case. For the same compound, the max response in assay [10] was 3.83%.

On to `CN1CCN(c2nc(-c3ccoc3)nc3ccccc23)CC1`, for which, in assay [15], the result was inactive. The Potency in assay [16] and in [17] was above 46 µM throughout. Also, the Potency result in assay [19] is “inactive”.

As to `COc1ccc2[nH]cc(CCNc3nc(-c4c(C)noc4C)nc4ccccc34)c2c1`, the Potency in assay [16] and in [17] was above 46 µM in each case. The Potency result in assay [18] and in assay [19] was “inactive” throughout.

Regarding `C=C1CC/C=C(/C)CC[C@@H]2[C@@H]1CC2(C)C`, the result in assay [1], in [2], in assay [3], in [20], in assay [8] and in [11] was inactive. Moreover, the compound was called inactive in assay [13] and in assay [14]. Further, the Potency result in assay [5] was “inactive”. Also, the Potency in [7] and in [9] was 3.55 µM (active) throughout. The max response in assay [10] was 1.11%.

Values taken from PubChem BioAssay (NCATS).
